PubChem BioAssay (Tox21)
Activity calls are given as the source filed them. Calls come from the whole dose curve; as a rule, active = well fitted curve in the direction sought with a large enough effect in the repeat runs; inconclusive = weak or mixed curves; inactive = flat fitted curve, though single readings scatter.

experiment: qHTS assay to test for compound auto fluorescence at 590 nm (red) in HEK293 cell free culture (AID 720683); settings: cell-free medium autofluorescence, Ex540/Em590 red; series mostly up to 91.3 µM
From the text: U.S. Tox21 Program National Center for Advancing Translational Sciences [NCATS] NIH Chemical Genomics Center [NCGC] U.S. Environmental Protection Agency [EPA] National Institutes of Environmental Health Sciences [NIEHS] National Toxicology Program [NTP] U.S. Food and Drug Administration [FDA] Tox21 Assay Overview: Compound auto fluorescence often interferes with screening of the compound library against various biological targets and signaling pathways. Some of these compounds may have fluorophoric properties. Such properties may interfere with the assay outputs resulting in false positives and/or negatives. To decrease such complications and ensure the compound activities are relevant in terms of biological response, the Tox21 10K compound library was screened for auto fluorescence. From the fluorophores used as reporter signals in our screening assays, the auto fluorescence equivalencies of compounds against three fluorophores have been evaluated: Triamterene, Fluorescein and Rose Bengal sodium for blue, green and red fluorescence, respectively. The fluorescence intensities were measured using Excitation/Emission wavelengths at 405/460nm, 485/535nm and 540/590nm for blue, green and red labels, respectively. This assay includes the red fluorescence data.
Tox21 Assay Protocol Summary: 5 uL of culture medium (DMEM containing 10% FBS) per well was dispensed into black wall/clear bottom 1536-well plates using a Multidrop Combi Dispenser (ThermoFisher Scientific, Waltham, MA). After 23 nL compound or DMSO vehicle was transferred into assay plate by a pintool work station (Kalypsys, San Diego, CA), fluorescence intensities in the assay plates were measured by an Envision (PerkinElmer, Shelton, CT) plate reader using three labels for measuring blue, green and red fluorescence at […] 460, 535 and 590nm respectively.

Question: For `CC(=O)OC1CC(C)OC(C)O1` (stereo not given), which outcome is on record?
Answer: inactive

Question: Which outcome does the source give for `O=C1CCCC1` here?
Answer: inactive

Question: Which outcome does the source give for `CCCCCCCCCCCC(=O)OC` here?
Answer: inactive

Question: For `CCCCCCCC=O`, which outcome is on record?
Answer: inactive

Question: Which outcome does the source give for `CN(C)c1ccc(O)c2c1C[C@H]1C[C@H]3[C@H](N(C)C)C(=O)C(C(N)=O)=C(O)[C@@]3(O)C(=O)C1=C2O` here?
Answer: inactive

Question: For `C=CCc1ccc(OC)c(OC)c1`, which outcome is on record?
Answer: inactive

Question: With `NCCNCCN` as the molecule, how does the outcome read?
Answer: inactive

Question: With `CC1(C)NC(=O)NC1=O` as the molecule, how does the outcome read?
Answer: inactive

Question: Which outcome does the source give for `CC(=O)c1ccc(O)cc1` here?
Answer: inactive

Question: With `Clc1ccccn1` as the molecule, how does the outcome read?
Answer: inactive

Question: With `NCCN1CCNCC1` as the molecule, how does the outcome read?
Answer: inactive

Question: With `O=C1c2ccccc2CCc2ccccc21` as the molecule, how does the outcome read?
Answer: inactive

Question: Which outcome does the source give for `COc1ccccc1OCC(O)CO` (stereo not given) here?
Answer: inactive

Question: With `NCCCCCCN` as the molecule, how does the outcome read?
Answer: inactive

Question: With `CC(C)(C)c1cc(Cc2cc(C(C)(C)C)c(O)c(C(C)(C)C)c2)cc(C(C)(C)C)c1O` as the molecule, how does the outcome read?
Answer: inactive

Question: Which outcome does the source give for `O=S(=O)(O)c1ccccc1` here?
Answer: inactive

Question: With `CC1(C)OC[C@@H]2O[C@@]3(C(=O)O)OC(C)(C)O[C@H]3[C@@H]2O1` as the molecule, how does the outcome read?
Answer: inactive

Question: With `O=S(=O)(O)c1ccc(N=Nc2c(O)ccc3cc(S(=O)(=O)O)ccc23)cc1` as the molecule, how does the outcome read?
Answer: inactive

Question: For `CCCCCCO`, which outcome is on record?
Answer: inactive

Question: For `Cc1ccc2ncccc2c1`, which outcome is on record?
Answer: inactive

Question: For `CCCCCCC=O`, which outcome is on record?
Answer: inactive

Question: For `O=C(O)c1ccc(C(=O)O)c(C(=O)O)c1`, which outcome is on record?
Answer: inactive

Question: With `CC(C)(C#N)c1cc(Cn2cncn2)cc(C(C)(C)C#N)c1` as the molecule, how does the outcome read?
Answer: inactive

Question: For `c1ccc(Oc2ccccc2)cc1`, which outcome is on record?
Answer: inactive

Question: For `COc1ccc([N+](=O)[O-])cc1N`, which outcome is on record?
Answer: inactive

Question: With `CC(=O)Oc1ccc(C)cc1` as the molecule, how does the outcome read?
Answer: inactive

Question: Which outcome does the source give for `C=CC(C)CCCC(C)(C)O` (stereo not given) here?
Answer: inactive

Question: With `CC(C)OP(=O)(CP(=O)(OC(C)C)OC(C)C)OC(C)C` as the molecule, how does the outcome read?
Answer: inactive

Question: Which outcome does the source give for `O=C(O)Cn1c(=O)n(Cc2ccc(Br)cc2F)c(=O)c2ccc(Cl)cc21` here?
Answer: inactive

Question: For `C=C(C)CNCC`, which outcome is on record?
Answer: inactive

Question: With `CC1(C)S[C@@H]2[C@H](NC(=O)COc3ccccc3)C(=O)N2[C@H]1C(=O)O` as the molecule, how does the outcome read?
Answer: inactive

Question: For `CCCCCCCO`, which outcome is on record?
Answer: inactive

Question: Which outcome does the source give for `CC(=O)OCc1ccccc1` here?
Answer: inactive

Question: Which outcome does the source give for `COC(=O)CCCC(=O)OC` here?
Answer: inactive

Question: For `CCNC(=S)NCC`, which outcome is on record?
Answer: inactive

Question: With `CC(C)(Oc1ccc(CCNC(=O)c2ccc(Cl)cc2)cc1)C(=O)O` as the molecule, how does the outcome read?
Answer: inactive

Question: With `N[C@H](Cc1c[nH]c2ccccc12)C(=O)O` as the molecule, how does the outcome read?
Answer: inactive

Question: Which outcome does the source give for `C=CC(=O)OCCC(=O)O` here?
Answer: inactive

Question: For `CC1(C)CC(N)CC(C)(CN)C1` (stereo not given), which outcome is on record?
Answer: inactive

Question: Which outcome does the source give for `OC1C(O)C(O)C(O)C(O)C1O` (stereo not given) here?
Answer: inactive
